Data as given in PubChem BioAssay (NCATS).
A number with no mark means an inactive call. Inconclusive results are not listed. The source made the active and inactive calls. Unless noted, the call rests on the fitted dose curve; in most records, active means well fitted curve in the direction sought with a large enough effect; inconclusive means small, poorly fitted or top-dose-only effect, or another doubt; inactive means no such curve, though single readings can be large; an effect the other way counts as inactive or inconclusive.

Key:
[1] = target: Lysosomal acid glucosylceramidase (Homo sapiens) (UniProt P04062); experiment: Glucocerebrosidase-p2 (AID 348; in the data active means potency below about 10 µM; further: potency means the concentration at half of the fitted maximal effect); conditions: purified GBA, blue fluorogenic substrate, 40 min
Chain of Lysosomal acid glucosylceramidase (Homo sapiens) (P04062 whole entry, looked up): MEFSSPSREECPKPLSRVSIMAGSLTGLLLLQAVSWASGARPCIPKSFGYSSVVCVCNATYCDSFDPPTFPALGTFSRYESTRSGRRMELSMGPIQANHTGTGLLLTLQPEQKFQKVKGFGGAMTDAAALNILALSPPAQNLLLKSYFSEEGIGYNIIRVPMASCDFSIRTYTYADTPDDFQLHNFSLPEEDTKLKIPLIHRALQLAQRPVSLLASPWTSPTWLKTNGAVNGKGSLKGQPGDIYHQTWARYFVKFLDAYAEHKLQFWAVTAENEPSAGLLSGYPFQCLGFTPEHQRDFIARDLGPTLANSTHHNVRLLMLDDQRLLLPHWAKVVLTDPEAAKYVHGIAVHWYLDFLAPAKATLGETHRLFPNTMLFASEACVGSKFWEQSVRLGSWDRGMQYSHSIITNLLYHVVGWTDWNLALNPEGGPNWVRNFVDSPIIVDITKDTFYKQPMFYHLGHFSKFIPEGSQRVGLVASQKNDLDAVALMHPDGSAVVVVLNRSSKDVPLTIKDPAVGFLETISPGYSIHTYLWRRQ
Outline: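 Compounds titrated from 0.6 nM upwards against 0.2 nM enzyme in pH 5.9 citric acid/KH2PO4, taurocholate, tween-20; blue fluorogenic substrate 80 uM, 40 min room temperature, stopped and read Ex 365/Em 440 for AC50.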

[2] = AP1 Signaling Pathway (AID 357; active means well fitted curve in either direction with a large enough effect, not every such curve was filed as active;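 further: ME-180 reporter cells stimulated with EGF at its EC50 level; on the % scale 0 is the no-effect control and ±100 the full control effect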); conditions: ME-180 AP-1-bla reporter, EGF-induced, beta-lactamase ratio, 5 h; at 7.69 µM (top of the series) unless noted
Outline: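 Titration-series screen for positive or negative modulators of EC50 EGF-induced signaling in ME-180 cells carrying an AP-1-driven beta-lactamase reporter. After 5 hours at 37 degrees Celsius, CCF4 460nm/530nm emission ratio gave %Activity; AC50 values derived.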

[3] = target: Cytochrome P450 1A2 (Homo sapiens) (UniProt P05177); experiment: p450-cyp1a2 (AID 410; calls by dose curve; further: potency means the concentration at half of the fitted maximal effect); conditions: recombinant CYP1A2, luciferin-ME demethylation, luminescence; series mostly up to 57 µM
Chain of Cytochrome P450 1A2 (Homo sapiens) (P05177 whole entry, looked up): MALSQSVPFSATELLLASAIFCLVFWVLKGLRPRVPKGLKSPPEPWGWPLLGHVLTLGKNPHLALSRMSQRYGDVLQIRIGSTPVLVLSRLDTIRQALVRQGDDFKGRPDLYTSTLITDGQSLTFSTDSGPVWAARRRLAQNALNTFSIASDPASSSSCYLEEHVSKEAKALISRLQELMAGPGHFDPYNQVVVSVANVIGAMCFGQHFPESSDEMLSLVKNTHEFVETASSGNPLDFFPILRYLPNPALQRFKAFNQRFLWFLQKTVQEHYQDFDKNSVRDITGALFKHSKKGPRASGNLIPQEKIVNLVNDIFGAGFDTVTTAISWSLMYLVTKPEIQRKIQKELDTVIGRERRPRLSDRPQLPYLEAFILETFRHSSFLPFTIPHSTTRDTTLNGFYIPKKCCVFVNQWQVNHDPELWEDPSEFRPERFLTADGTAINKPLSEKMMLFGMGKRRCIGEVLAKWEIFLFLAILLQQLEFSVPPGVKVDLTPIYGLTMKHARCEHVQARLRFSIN
Outline: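 Luminescent readout of luciferin formed from Luciferin-ME by human CYP1A2; data normalized against complete inhibition by 57 uM furafylline. Enzyme 20nM, substrate 100uM at Km, 100mM KPO4 buffer, 60 min reaction at room temperature.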

[4] = Stat Signaling Pathway (AID 446; active means well fitted curve in either direction with a large enough effect, not every such curve was filed as active;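 further: ME-180 cervical cancer cells given 40 pM IL-6 alongside compound; SIE-controlled beta-lactamase reporter measured as 460/530 nm FRET emission ratio; on the % scale 0 is the no-effect control and ±100 the full control effect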); conditions: ME-180 (cervical carcinoma) SIE beta-lactamase reporter, IL-6 stimulated, 5 h; series mostly up to 7.69 µM
Outline: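 IL-6/STAT signaling read in ME-180 cells via an SIE beta-lactamase reporter. Stimulus was 40 pM IL-6 (its AC50) for 5 hrs, so both activation and inhibition register.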

[5] = target: 3',5'-cyclic-AMP phosphodiesterase 4B (Homo sapiens) (UniProt Q07343); experiment: qHTS Assay for Inhibitors of PDE-IV (AID 607; active means well fitted activation curve with a large enough effect in the main read-out, with a control signal flat, not every such curve was filed as active; further: % of control where 0% means no effect); conditions: HEK293 ACTOne CNG channel cells, membrane potential fluorescence; series mostly up to 22.9 µM
Chain of 3',5'-cyclic-AMP phosphodiesterase 4B (Homo sapiens) (Q07343 whole entry, looked up): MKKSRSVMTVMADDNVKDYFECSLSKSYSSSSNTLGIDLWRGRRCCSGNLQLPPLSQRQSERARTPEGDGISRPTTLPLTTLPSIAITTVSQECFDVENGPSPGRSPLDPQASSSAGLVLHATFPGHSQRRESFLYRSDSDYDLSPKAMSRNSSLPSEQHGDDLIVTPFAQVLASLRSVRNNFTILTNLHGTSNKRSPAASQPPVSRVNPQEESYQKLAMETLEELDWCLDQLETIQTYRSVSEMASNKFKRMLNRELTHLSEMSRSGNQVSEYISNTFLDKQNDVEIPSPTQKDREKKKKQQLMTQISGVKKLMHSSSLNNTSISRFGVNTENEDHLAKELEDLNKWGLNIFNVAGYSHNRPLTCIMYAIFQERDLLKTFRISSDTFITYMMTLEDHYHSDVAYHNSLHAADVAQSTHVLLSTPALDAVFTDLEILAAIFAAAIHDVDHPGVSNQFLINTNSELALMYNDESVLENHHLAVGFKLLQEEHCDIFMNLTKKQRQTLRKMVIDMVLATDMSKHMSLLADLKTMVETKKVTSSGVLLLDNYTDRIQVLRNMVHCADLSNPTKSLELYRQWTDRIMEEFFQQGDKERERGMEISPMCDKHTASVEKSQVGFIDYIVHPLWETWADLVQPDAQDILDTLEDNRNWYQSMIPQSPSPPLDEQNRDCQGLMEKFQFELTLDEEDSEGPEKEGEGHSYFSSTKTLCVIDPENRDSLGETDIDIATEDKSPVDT
Outline: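 Live HEK293 cells with a modified cyclic nucleotide-gated (CNG) channel report intracellular cAMP via membrane-potential dye fluorescence (ex 535/em 590 nm). Endogenous PDE-IV was targeted. Compounds were tested at up to 22.9 uM final; RO 20-1724 100 uM served as control.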

[6] = target: Dual specificity protein kinase CLK4 (Homo sapiens) (UniProt Q9HAZ1); experiment: qHTS Assay for Inhibitors of CDC-like Kinase 4 (Kinase-Glo Assay) (AID 1770); conditions: recombinant Clk4, Kinase-Glo ATP depletion luminescence; series mostly up to 66.7 µM; further: nearly all actives have a fitted effect of over 65% in size; further: potency means the concentration at half of the fitted maximal effect
Chain of Dual specificity protein kinase CLK4 (Homo sapiens) (Q9HAZ1 whole entry, looked up): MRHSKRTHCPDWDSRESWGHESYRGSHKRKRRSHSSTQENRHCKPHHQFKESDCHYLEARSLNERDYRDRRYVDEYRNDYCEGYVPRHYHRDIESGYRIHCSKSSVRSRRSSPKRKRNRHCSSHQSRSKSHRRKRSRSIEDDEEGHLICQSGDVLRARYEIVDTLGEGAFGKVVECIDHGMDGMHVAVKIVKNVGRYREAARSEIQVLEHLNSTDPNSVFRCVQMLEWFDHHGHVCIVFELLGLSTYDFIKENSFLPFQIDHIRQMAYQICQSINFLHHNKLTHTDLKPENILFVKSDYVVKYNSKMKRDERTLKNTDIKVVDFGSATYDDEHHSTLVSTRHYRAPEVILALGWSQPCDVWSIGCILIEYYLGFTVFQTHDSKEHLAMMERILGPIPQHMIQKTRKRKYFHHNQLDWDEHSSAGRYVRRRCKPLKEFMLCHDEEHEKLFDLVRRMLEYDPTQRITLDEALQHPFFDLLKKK
Outline: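 Luminescent ATP-depletion read-out (Kinase-Glo) after 4.5 h room-temperature reaction of Clk4 (25 nM final) with RS peptide (100 uM) and ATP (1 uM), pH 7.5 Tris buffer with MgCl2 and DTT.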

[7] = target: Dual specificity protein kinase CLK4 (Homo sapiens) (UniProt Q9HAZ1); experiment: qHTS Assay for Inhibitors of CDC-like Kinase 4 (ADP-FP Assay) (AID 1795); conditions: Transcreener ADP fluorescence polarization; series mostly up to 50 µM; further: nearly all actives have a fitted effect of over 60% in size; further: potency means the concentration at half of the fitted maximal effect
Outline: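 Kinase activity was measured as ADP production using Transcreener orange tracer (4 nM) and ADP antibody (1 ug/mL) fluorescence polarization, with ADP calculated from a calibration curve. The 1 h reaction contained 6.25 nM Clk4, 1 uM ATP and 100 uM RS peptide at pH 7.5 with Mg2+.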

[8] = target: Cytochrome P450 2C9 (Homo sapiens) (UniProt P11712); experiment: qHTS Assay for Inhibitors and Substrates of Cytochrome P450 2C9 (AID 883); conditions: recombinant CYP2C9, luciferin-H luminescence, 60 min; series mostly up to 57.1 µM; further: nearly all actives have a fitted effect of over 60% in size; further: potency means the concentration at half of the fitted maximal effect
Chain of Cytochrome P450 2C9 (Homo sapiens) (P11712 whole entry, looked up): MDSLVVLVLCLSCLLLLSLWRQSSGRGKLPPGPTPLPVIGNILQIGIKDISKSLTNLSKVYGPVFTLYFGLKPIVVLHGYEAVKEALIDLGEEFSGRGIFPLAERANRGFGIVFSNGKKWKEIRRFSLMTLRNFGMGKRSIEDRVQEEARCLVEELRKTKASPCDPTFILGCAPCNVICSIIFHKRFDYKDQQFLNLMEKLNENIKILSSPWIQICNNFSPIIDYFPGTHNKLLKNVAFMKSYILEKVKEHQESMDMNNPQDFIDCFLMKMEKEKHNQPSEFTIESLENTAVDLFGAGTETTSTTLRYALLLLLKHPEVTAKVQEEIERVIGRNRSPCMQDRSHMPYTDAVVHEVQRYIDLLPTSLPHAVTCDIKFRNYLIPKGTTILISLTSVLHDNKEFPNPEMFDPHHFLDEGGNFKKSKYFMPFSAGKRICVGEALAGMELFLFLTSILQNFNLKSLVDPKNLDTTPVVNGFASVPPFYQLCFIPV
Outline: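 A luminogenic readout tracked human CYP2C9 (10nM) converting deoxyluciferin (100uM, at KM) in 25mM KPO4 during 60 min at 37C with regenerated NADPH. Values normalized to 57uM sulphaphenazole as complete inhibition.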

[9] = target: Cytochrome P450 3A4 (Homo sapiens) (UniProt P08684); experiment: qHTS Assay for Inhibitors and Substrates of Cytochrome P450 3A4 (AID 884); conditions: recombinant CYP3A4, Luciferin-PPXE luminescence; series mostly up to 57.1 µM; further: potency means the concentration at half of the fitted maximal effect; nearly all actives have a fitted effect of over 50% in size
Outline: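 20 nM human CYP3A4 with 25 uM Luciferin-PPXE (at KM) in 200 mM KPO4, preincubated 10 min with compound; NADPH regeneration started a 60 min RT reaction. Luciferin detected by luminescence, normalized to 57 uM ketoconazole as full inhibition.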

[10] = target: Cytochrome P450 3A4 (Homo sapiens) (UniProt P08684); experiment: qHTS Assay for Activators of Cytochrome P450 3A4 (AID 885); conditions: recombinant CYP3A4, Luciferin-PPXE luminescence, 60 min; series mostly up to 57.1 µM; further: nearly all actives have a fitted effect of over 65% in size
Outline: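 Quantitative HTS format: compounds preincubated with 20nM human CYP3A4 and Luciferin-PPXE substrate at KM, reaction started by NADPH regeneration, stopped after 60 min, luciferase luminescence read 20 min later.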

[11] = target: Dual specificity protein kinase CLK4 (Homo sapiens) (UniProt Q9HAZ1); experiment: qHTS Assay for Inhibitors of CDC-like Kinase 4 (ADP-Glo Assay) (AID 1771); conditions: recombinant CLK4, ADP-Glo luminescence; series mostly up to 80 µM; further: nearly all actives have a fitted effect of over 70% in size; further: potency means the concentration at half of the fitted maximal effect
Outline: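 Luminescence from ADP-Glo reports ADP produced by 25 nM Clk4 acting on 100 uM RS repeat peptide with 1 uM ATP over 1 hr at room temperature; residual ATP is depleted before ADP is converted to ATP for detection.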

[12] = target: Ubiquitin carboxyl-terminal hydrolase 1 (Homo sapiens) (UniProt O94782); experiment: Inhibitors of USP1/UAF1: Pilot qHTS (AID 504865); conditions: purified USP1/UAF1, Ub-rhodamine cleavage fluorescence; series mostly up to 54.9 µM;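 further: rhodamine fluorescence freed from ubiquitin-rhodamine substrate followed over time; top concentration of the series differs between compounds; on the % scale 0 is the no-effect control and ±100 the full control effect; nearly all actives have a fitted effect of over 35% in size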
Chain of Ubiquitin carboxyl-terminal hydrolase 1 (Homo sapiens) (O94782 whole entry, looked up): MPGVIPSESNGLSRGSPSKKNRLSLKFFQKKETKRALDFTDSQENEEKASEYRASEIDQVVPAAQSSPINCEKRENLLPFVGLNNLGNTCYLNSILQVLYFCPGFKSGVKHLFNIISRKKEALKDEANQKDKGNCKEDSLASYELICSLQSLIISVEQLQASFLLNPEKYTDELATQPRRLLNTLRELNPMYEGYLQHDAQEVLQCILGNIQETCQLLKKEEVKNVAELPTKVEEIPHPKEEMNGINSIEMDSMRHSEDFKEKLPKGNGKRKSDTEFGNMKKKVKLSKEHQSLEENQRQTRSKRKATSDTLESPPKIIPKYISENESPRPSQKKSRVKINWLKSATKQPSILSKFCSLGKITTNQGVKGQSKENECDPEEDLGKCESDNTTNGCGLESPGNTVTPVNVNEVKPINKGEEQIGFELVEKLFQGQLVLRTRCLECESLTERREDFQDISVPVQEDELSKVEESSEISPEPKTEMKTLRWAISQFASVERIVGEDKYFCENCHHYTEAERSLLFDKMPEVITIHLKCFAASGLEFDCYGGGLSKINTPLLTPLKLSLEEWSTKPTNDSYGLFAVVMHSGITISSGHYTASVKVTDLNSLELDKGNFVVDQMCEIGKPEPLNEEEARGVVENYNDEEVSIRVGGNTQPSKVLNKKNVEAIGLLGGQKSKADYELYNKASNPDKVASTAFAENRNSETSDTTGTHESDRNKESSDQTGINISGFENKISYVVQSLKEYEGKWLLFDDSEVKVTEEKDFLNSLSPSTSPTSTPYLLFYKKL
Outline: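 Deubiquitinase activity followed as kinetic rhodamine fluorescence release from 150 nM Ub-Rho. 1 nM USP1/UAF1 with compound, after 15 min room-temperature preincubation, in HEPES pH 7.8 buffer containing TCEP, EDTA, BSA and Tween-20.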

[13] = NFAT Signaling Pathway (AID 444; active means well fitted curve in either direction with a large enough effect, not every such curve was filed as active;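 further: carbachol stimulus at about its EC50 of 1 µM final; on the % scale 0 is the no-effect control and ±100 the full control effect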); conditions: Jurkat NFAT-bla M1, carbachol, beta-lactamase ratio, 5 h; at 7.69 µM (top of the series) unless noted
Outline: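 Jurkat cells carrying an NFAT-driven β-lactamase reporter and co-transfected muscarinic M1 receptor were treated with compound plus carbachol (1 uM final, an EC50 level) for 5 h at 37 °C. CCF4 loading followed for 1 h at RT; 460/530 nm ratio gave %activity.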

[14] = target: Glucocorticoid receptor (Homo sapiens) (UniProt P04150); experiment: GR-GFP Redistribution (AID 450;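 active means compounds whose dose series gives a full or clear partial fitted curve of increased nuclear translocation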; further: potency means the concentration at half of the fitted maximal effect); conditions: U2OS GR-GFP nuclear translocation, laser cytometry, 2 h
Chain of Glucocorticoid receptor (Homo sapiens) (P04150 whole entry, looked up, the tested form may be a part): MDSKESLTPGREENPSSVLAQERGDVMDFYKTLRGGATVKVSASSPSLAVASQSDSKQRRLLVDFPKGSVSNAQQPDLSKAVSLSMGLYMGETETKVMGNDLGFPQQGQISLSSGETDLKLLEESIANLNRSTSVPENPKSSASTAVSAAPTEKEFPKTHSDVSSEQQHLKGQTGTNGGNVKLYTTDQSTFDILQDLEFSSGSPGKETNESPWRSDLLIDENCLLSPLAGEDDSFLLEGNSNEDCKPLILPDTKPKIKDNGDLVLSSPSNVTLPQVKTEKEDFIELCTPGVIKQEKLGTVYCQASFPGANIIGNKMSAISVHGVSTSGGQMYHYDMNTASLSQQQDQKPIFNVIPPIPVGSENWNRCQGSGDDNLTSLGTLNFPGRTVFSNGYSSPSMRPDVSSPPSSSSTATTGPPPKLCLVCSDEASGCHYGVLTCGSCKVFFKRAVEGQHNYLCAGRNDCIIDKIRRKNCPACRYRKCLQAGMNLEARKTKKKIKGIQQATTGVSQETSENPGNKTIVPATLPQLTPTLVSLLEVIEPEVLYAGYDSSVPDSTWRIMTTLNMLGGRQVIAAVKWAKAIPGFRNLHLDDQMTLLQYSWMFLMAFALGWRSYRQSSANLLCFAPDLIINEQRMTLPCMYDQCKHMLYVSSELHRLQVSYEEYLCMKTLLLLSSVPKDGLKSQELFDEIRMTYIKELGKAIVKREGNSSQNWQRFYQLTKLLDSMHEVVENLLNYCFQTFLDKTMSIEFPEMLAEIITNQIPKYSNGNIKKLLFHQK

[15] = target: Cytochrome P450 2D6 (Homo sapiens) (UniProt P10635); experiment: qHTS Assay for Inhibitors and Substrates of Cytochrome P450 2D6 (AID 891); conditions: recombinant CYP2D6, luciferin-ME EGE luminescence; series mostly up to 57.1 µM; further: potency means the concentration at half of the fitted maximal effect; nearly all actives have a fitted effect of over 60% in size
Chain of Cytochrome P450 2D6 (Homo sapiens) (P10635 whole entry, looked up): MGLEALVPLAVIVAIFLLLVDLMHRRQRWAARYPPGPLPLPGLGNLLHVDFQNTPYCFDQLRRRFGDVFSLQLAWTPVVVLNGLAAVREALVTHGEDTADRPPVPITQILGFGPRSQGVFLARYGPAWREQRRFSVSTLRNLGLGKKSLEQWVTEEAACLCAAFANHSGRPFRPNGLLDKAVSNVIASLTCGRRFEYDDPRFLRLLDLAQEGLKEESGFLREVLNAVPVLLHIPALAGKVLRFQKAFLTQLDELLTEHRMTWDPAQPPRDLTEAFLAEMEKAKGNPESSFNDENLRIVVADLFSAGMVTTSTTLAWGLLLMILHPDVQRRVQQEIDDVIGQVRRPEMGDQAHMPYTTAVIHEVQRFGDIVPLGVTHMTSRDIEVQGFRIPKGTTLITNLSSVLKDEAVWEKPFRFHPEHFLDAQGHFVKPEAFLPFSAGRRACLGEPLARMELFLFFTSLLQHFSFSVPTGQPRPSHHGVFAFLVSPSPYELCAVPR
Outline: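 Human CYP2D6 (5 nM) with 30 uM Luciferin-ME EGE (at Km) in 100 mM KPO4, compound preincubated 10 min, then NADPH regeneration system for 60 min at room temperature. Luciferin read by luminescence; normalized to 1.43 uM quinidine.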

[16] = target: Glucocorticoid receptor (Homo sapiens) (UniProt P04150); experiment: GR-EFC Redistribution (AID 451; calls by dose curve; further: potency means the concentration at half of the fitted maximal effect); conditions: CHO-K1 GR-EFC translocation, beta-gal luminescence, 2 h
Outline: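 CHO-K1 cells stably expressing nuclear-localized β-gal enzyme acceptor and GR fused C-terminally to the enzyme donor fragment; ligand-driven nuclear translocation restores β-gal by complementation. Compounds titrated up to 46 uM final, 2 h at 37 °C; luminescence read.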

[17] = target: Mitogen-activated protein kinase 10 (Mus musculus) (UniProt Q61831); experiment: JNK3 AlphaScreen Assay (AID 530; active means well fitted curve in either direction with a large enough effect, not every such curve was filed as active;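 further: kinase came from lysate of stimulated human HepG2 cells; signal reports phosphorylation of biotinylated GST-cJun 1-79 at Ser73 with 10 µM ATP; on the % scale 0 is the no-effect control and ±100 the full control effect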); conditions: JNK3 lysate, c-Jun phosphorylation; series mostly up to 57.1 µM
Outline: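 Inhibitors reduce antibody binding to phosphorylated biotin-cJun, lowering AlphaScreen luminescence. Lysates from HepG2 cells pre-activated by IL-1beta plus TNF-alpha supplied JNK3; compounds were titrated.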

Compound	Potency [1] [µM]	activity change, negative = inhibition [2] [%]	Potency [3]	outcome [4]	Potency [5]	Potency [6]	Potency [7]	Potency [8]	Potency [9]	outcome [10]	Potency [11]	Potency [12]	activity change, negative = inhibition [13] [%]	Potency [14] [µM]	Potency [15]	Potency [16] [µM]	Potency [17]	activity change, negative = inhibition [8]
COc1ccc(-c2nc3cnc(N4CCOCC4)nc3n(-c3ccc(OC)cc3)c2=O)cc1	> 11.4	-5.89	10 µM (active)	inactive	inactive	inactive	inactive	–	–	–	–	–	–	–	–	–	–	–
COc1ccc2[nH]cc(CCNc3ncnc4ccc(-c5cccc(C#N)c5)cc34)c2c1	> 11.4	–	2.51 µM (active)	inactive	–	12.6 µM (active)	–	0.0631 µM (active)	2.51 µM (active)	inactive	15.8 µM (active)	inactive	–	–	–	–	–	–
COCCn1c(=O)c(CCc2ccccc2)nc2cnc(Oc3ccccc3)nc21	> 11.4	-27.4	–	inactive	inactive	inactive	–	–	–	–	inactive	inactive	7.7	> 9.22	–	–	–	–
COc1ccccc1CNc1cc(-c2cccnc2)ncn1	> 11.4	-4.39	1 µM (active)	inactive	inactive	25.1 µM (active)	–	–	0.631 µM (active)	inactive	31.6 µM (active)	inactive	-5.01	> 46	5.01 µM (active)	–	–	–
Cc1cccc(CNc2ncncc2-c2ccccc2CN(C)C)c1	> 11.4	1.18	–	–	inactive	inactive	–	–	–	–	inactive	inactive	–	–	–	> 46	inactive	–
CN(C)c1nc(-c2cccc(C#N)c2)nc2ccccc12	> 11.4	2.42	–	inactive	–	15.8 µM (active)	–	–	–	–	15.8 µM (active)	inactive	–	–	–	–	–	–
COc1ccccc1CNc1ccnc(-c2cccc(NS(C)(=O)=O)c2)n1	> 11.4	-17.8	–	inactive	inactive	28.2 µM (active)	–	–	–	–	25.1 µM (active)	–	2.18	> 46	–	> 46	inactive	–
COCCn1c(=O)c(CCc2ccccc2)nc2cncnc21	–	-15.8	10 µM (active)	inactive	inactive	inactive	–	–	7.94 µM (active)	inactive	inactive	inactive	9.83	–	–	> 46	inactive	–
COc1ccccc1CNc1ncnc2ccc(-c3ccc(C(=O)N(C)C)cc3)cc12	> 11.4	–	12.6 µM (active)	inactive	–	inactive	inactive	–	–	inactive	–	inactive	14.5	> 46	–	> 46	inactive	–
COc1cccc(Nc2ncc3ncc(=O)n(Cc4ccc(F)cc4)c3n2)c1	–	-28.1	–	inactive	–	3.98 µM (active)	–	–	–	–	2.51 µM (active)	inactive	-8.23	> 9.22	–	–	inactive	–
CN(C)c1ncc2nc(-c3ccccc3)c(=O)n(C)c2n1	> 11.4	–	1 µM (active)	–	–	inactive	–	–	–	–	inactive	inactive	–	> 9.22	–	> 46	–	–
COCCn1c(=O)c(-c2cc(F)cc(F)c2)nc2cnc(N3CCN(C)CC3)nc21	> 11.4	19.3	15.8 µM (active)	–	inactive	inactive	–	–	–	–	inactive	inactive	–	> 9.22	–	> 46	inactive	–
Cc1noc(C)c1-c1nc(N2CCN(C)CC2)c2ccccc2n1	> 11.4	28.9	0.316 µM (active)	inactive	–	15.8 µM (active)	–	–	–	–	28.2 µM (active)	–	-5.52	–	–	> 46	inactive	–
COc1cccc(-c2cncnc2NCCc2c[nH]c3ccc(OC)cc23)c1	–	–	2 µM (active)	–	inactive	20 µM (active)	–	–	0.501 µM (active)	inactive	22.4 µM (active)	inactive	–	> 46	2.51 µM (active)	> 46	–	–
CN(C)c1ncc2nc(CCc3ccccc3)c(=O)n(CCC#N)c2n1	> 11.4	-11	2 µM (active)	inactive	–	inactive	–	–	–	inactive	inactive	inactive	-3.25	> 9.22	2.51 µM (active)	> 46	–	–
COc1cccc(-c2nc(N(C)C)c3ccccc3n2)c1	–	15.5	0.251 µM (active)	–	inactive	11.2 µM (active)	–	–	5.01 µM (active)	inactive	7.08 µM (active)	–	-14.5	–	–	> 46	inactive	45.3% [at 2.29 µM]
CN1CCN(c2ncc3nc(-c4cn(C)c5ccccc45)c(=O)n(C[C@H]4CCCO4)c3n2)CC1	> 11.4	-8.04	6.31 µM (active)	inactive	inactive	inactive	–	inactive	–	–	inactive	inactive	3.64	> 46	–	–	–	–
c1ccc2c(NCCN3CCOCC3)nc(-c3ccc4c(c3)OCO4)nc2c1	> 11.4	-11.7	–	inactive	inactive	inactive	inactive	–	–	–	–	inactive	12.2	> 46	–	> 46	inactive	–
COc1cccc(Nc2ncc3ncc(=O)n(CCC#N)c3n2)c1	> 11.4	-26.1	1 µM (active)	inactive	inactive	6.31 µM (active)	2.51 µM (active)	–	–	inactive	–	inactive	-0.673	> 9.22	–	–	inactive	–
COc1ccc2[nH]cc(CCNc3ncncc3-c3ccccc3OC)c2c1	> 11.4	-16.8	2.51 µM (active)	–	inactive	8.91 µM (active)	–	0.251 µM (active)	0.126 µM (active)	inactive	25.1 µM (active)	inactive	-9.5	> 46	1.26 µM (active)	> 46	inactive	–
COc1ccc2[nH]cc(CCNc3cc(-c4cccc(C#N)c4)ncn3)c2c1	–	-15.9	0.794 µM (active)	inactive	inactive	25.1 µM (active)	–	–	3.98 µM (active)	inactive	–	inactive	–	> 46	–	> 46	inactive	–
O=c1c(-c2ccccc2)nc2cnc(Oc3ccccc3)nc2n1C[C@H]1CCCO1	> 11.4	180	–	inactive	inactive	–	inactive	–	–	–	inactive	–	4.49	> 9.22	–	> 46	inactive	–
